This passage reports z-score and composite z-score results from PubChem BioAssay.

Calls of active or inactive are those of the source. Unless noted, the rule behind the calls is not given here.

A short description of experiment [1]: HepG2 liver cancer cell viability effects, profiling panel, resazurin fluorescence, 24 h, PK04 Diversity Set (AID 1172). Note: test concentration not given here. Conditions: higher = more signal. Background: Resazurin is reduced to fluorescent resorufin, in cell work by metabolically active cells.
Experiment [2] can be described thus: basal S. cerevisiae growth modulation, no modifier, primary screen, OD600, strain BY4716, 24 h, basal condition (AID 1173). Conditions: OD600, 24 h, higher = more signal, called active from +8 up or from −8 down.
A short description of experiment [3]: MM1S myeloma cell viability, profiling panel, resazurin fluorescence, basal, 24 h, PK04 Diversity Set (AID 1174).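 Note: MM1S multiple myeloma cell line; test concentration not given here.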 As to conditions: higher = more signal, called active from +8 up or from −8 down.
For experiment [4], the target named is Dihydroorotate dehydrogenase (quinone), mitochondrial (Plasmodium falciparum (isolate 3D7)) (UniProt Q08210). Briefly: PfDHODH enzyme inhibitors, primary screen, biochemical, C-terminal His tag, absorbance 600 nm (AID 1175).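 Note: recombinant parasite enzyme with a five histidine tag at its C terminus; test concentration not given here.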 As to conditions: DCIP absorbance 600 nm, higher = more signal, called active from +8 up or from −8 down.
The nature of experiment [5]: P. aeruginosa biofilm formation inhibitors, primary screen, strain PAO1, LB-PBS medium, absorbance 600 nm (AID 1176). Note: test concentration not given here. Conditions: P. aeruginosa PAO1 growth/biofilm, A600, 12 h; higher = more signal.
Experiment [6] is described as follows: S. cerevisiae RM11-1a growth modifiers, primary screen, strain RM11-1a, OD600, basal, 24 h (AID 1177).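 Note: cultures grown under basal conditions with no added stressor; test concentration not given here.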 As to conditions: OD600, 24 h, higher = more signal, called active from +8 up or from −8 down.
Experiment [7] is described as follows: E. coli acrAB mutant growth effects, primary screen, E. coli filamentation inducers, strain DRC39, OD650, 24 h (AID 1178).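 Note: growth measured as culture turbidity by optical density at 650 nm; test concentration not given here.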 Conditions: higher = more signal, called active from +8 up or from −8 down.
Experiment [8] in a line: E. coli acrAB mutant growth effects, primary screen, E. coli filamentation inducers, strain DRC39, OD650, 48 h (AID 1179).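 Note: screen aims at cell division blockers that make cells filament.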 Conditions: E. coli DRC39 delta-acrAB growth, higher = more signal, called active from +8 up or from −8 down.
Experiment [9] can be described thus: RPMI8226 myeloma cell viability, profiling panel, resazurin fluorescence, basal, 24 h, PK04 Diversity Set (AID 1180).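 Note: RPMI8826 multiple myeloma cell line at 5000 cells per well; test concentration not given here.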 Conditions: higher = more signal.
In experiment [10] the target is E3 ubiquitin-protein ligase XIAP (Homo sapiens) (UniProt P98170). Briefly: XIAP binders, primary screen, biophysical, small-molecule microarray, fluorescence 635 nm (AID 1181).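 Note: score merges 667 nm emission and signal to noise over triplicate slides.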 As to conditions: small-molecule microarray binding, higher = more signal.
Chain of E3 ubiquitin-protein ligase XIAP (Homo sapiens) (P98170 whole entry, looked up): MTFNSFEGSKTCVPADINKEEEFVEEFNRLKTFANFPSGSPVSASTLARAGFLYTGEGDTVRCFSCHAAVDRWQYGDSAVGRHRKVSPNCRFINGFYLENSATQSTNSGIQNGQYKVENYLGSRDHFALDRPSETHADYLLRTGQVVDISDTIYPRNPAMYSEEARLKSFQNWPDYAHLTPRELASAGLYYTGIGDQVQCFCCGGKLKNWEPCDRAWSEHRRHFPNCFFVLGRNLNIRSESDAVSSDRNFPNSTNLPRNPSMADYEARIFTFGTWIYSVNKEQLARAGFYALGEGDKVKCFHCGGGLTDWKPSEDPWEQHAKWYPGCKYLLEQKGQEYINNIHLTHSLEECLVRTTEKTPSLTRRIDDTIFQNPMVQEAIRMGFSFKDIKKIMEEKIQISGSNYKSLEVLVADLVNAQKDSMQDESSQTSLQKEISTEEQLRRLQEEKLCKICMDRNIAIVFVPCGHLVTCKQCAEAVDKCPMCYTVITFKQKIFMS

Chain of Dihydroorotate dehydrogenase (quinone), mitochondrial (Plasmodium falciparum (isolate 3D7)) (Q08210 whole entry, looked up): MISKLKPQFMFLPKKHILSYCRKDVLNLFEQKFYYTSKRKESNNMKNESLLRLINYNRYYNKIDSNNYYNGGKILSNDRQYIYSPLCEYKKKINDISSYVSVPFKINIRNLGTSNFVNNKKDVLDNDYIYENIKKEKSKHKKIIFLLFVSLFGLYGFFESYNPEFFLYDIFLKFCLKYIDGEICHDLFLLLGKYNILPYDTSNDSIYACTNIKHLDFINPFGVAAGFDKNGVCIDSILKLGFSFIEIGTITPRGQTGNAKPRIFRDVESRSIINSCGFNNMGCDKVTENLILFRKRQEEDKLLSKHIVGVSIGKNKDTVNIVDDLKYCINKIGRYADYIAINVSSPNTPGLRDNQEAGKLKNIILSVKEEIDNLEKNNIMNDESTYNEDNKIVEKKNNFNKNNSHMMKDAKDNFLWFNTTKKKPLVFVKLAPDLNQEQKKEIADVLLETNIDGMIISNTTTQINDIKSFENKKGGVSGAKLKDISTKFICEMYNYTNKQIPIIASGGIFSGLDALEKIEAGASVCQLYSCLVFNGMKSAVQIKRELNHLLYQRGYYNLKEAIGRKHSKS

`C=CCC(OC(C)=O)[C@@H]1[C@@H](N(Cc2cc3ccccc3o2)C(=O)Cc2ccc(OC)cc2)c2cc(OCCCO)ccc2N1C(=O)c1ccc(-c2ccccc2)cc1` (stereo not given in full): the z-score in [1] was -0.877; in [2], -0.464 (inactive); in experiment [3], 1.05 (inactive); in experiment [5] it was -0.558 (inactive); in experiment [6], 0.275 (inactive); in experiment [7], 0.66 (inactive). In addition, the z-score in [8] is 0.16 (inactive); in experiment [9] it was 0.337. The composite z-score in experiment [4] was 0.849 (inactive); in experiment [10] it was -0.0575.

For `C=CC[C@@]1(C(=O)NCC(O)CO)N=C(c2ccc(OCCCO)cc2)O[C@@H]1c1ccccc1` (stereo not given in full), the z-score is 0.483 in experiment [1]; -2.05 (inactive) in experiment [2]; 0.552 (inactive) in experiment [3]; -0.223 (inactive) in [5]; -0.108 (inactive) in experiment [6]; 2.08 (inactive) in experiment [7]. Moreover, the z-score in [8] is 0.196 (inactive); in [9], 0.934. The composite z-score in [4] was 0.358 (inactive); in experiment [10] it was -0.0374.

On to `O=C(Nc1cc(Br)ccc1C(=O)NCc1cccc(O)c1)c1ccccc1`, for which the z-score in experiment [1] is -1.11; in [2] it was -0.887 (inactive); in [3], -0.407 (inactive); in experiment [5], 0.034 (inactive); in [6], 0.659 (inactive); in experiment [7], 1.45 (inactive). For the same compound, the z-score in experiment [8] is 1.06 (inactive); in experiment [9] it was -0.565. For the same compound, the composite z-score in [4] is 0.591 (inactive); in [10], 0.41.

Take `COC(=O)C(CC#Cc1ccc2c(c1)[C@]1(C(=O)N2)[C@H](C(=O)N2CCc3cc(OC)c(OC)cc3C2)[C@H]2C(=O)O[C@H](c3ccccc3)[C@H](c3ccccc3)N2[C@@H]1c1ccc(O)cc1)C(=O)OC`: the z-score is -0.555 in [1]; 1.8 (inactive) in experiment [2]; 1.26 (inactive) in experiment [3]; 3.04 (inactive) in experiment [5]; 3.33 (inactive) in experiment [6]; 0.414 (inactive) in experiment [7]. Further, the values for the z-score in [8] and in [9] were 0.356 (inactive) and -0.14, respectively. In addition, the figures for the composite z-score in experiment [4] and in experiment [10] were -22.8 (active) and -0.167, respectively.

In the case of `Cc1ccc(S[C@]2(C(=O)NCCN3CCOCC3)CC(=O)N(C3Cc4ccccc4C3)[C@@H]2c2ccc(CO)cc2)cc1`, the z-score was -0.211 in [1]; 0.884 (inactive) in experiment [2]; -0.209 (inactive) in experiment [3]; 0.0435 (inactive) in experiment [5]; 0.948 (inactive) in experiment [6]; 0.435 (inactive) in [7]. For the same compound, the z-score in [8] is 0.337 (inactive); in experiment [9], -0.109. Besides, the composite z-score was 0.408 (inactive) in experiment [4] and -0.0282 in experiment [10].

In the case of `CN(C)CCCC[C@@H]1NC(=O)[C@H]2C[C@@H](C(=O)NCCCCCCNC(=O)CS)[C@@H](c3ccc(O)cc3)N2C1=O`, the z-score was 0.183 in experiment [1]; -0.213 (inactive) in [2]; -0.614 (inactive) in experiment [3]; 0.022 (inactive) in experiment [5]; -0.48 (inactive) in experiment [6]; 0.0961 (inactive) in [7]. Also, the z-score in [8] was -0.509 (inactive); in experiment [9], -0.892. Besides, the composite z-score in experiment [4] is -0.368 (inactive); in [10], -0.0749.

Consider `CC(C)C[C@@H]1NC(=O)[C@@H]2C[C@H](C(=O)NCc3ccc(F)cc3)[C@H](c3ccc(O)cc3)N2C1=O`, for which the z-score was -1.5 in experiment [1]; 0.0288 (inactive) in experiment [2]; 0.429 (inactive) in [3]; 0.891 (inactive) in experiment [5]; -0.647 (inactive) in [6]; -0.52 (inactive) in experiment [7]. The z-score in experiment [8] was -1.2 (inactive); in experiment [9], 0.734. The composite z-score in [4] is -1.36 (inactive); in experiment [10], 0.222.

`C[C@]12C(=O)N(CCCO)[C@@H]3C(=O)N(c4ccc(Cl)cc4)CC=CC31O[C@@H]1/C=C\CCCOC(=O)C12` (stereo not given in full): the z-score in experiment [1] was -0.468; in [2] it was -0.0146 (inactive); in [3], -0.291 (inactive); in experiment [5], -0.553 (inactive); in experiment [6] it was -0.965 (inactive); in [7], -0.477 (inactive). Moreover, the z-score in [8] was -0.464 (inactive); in experiment [9] it was -0.217. The figures for the composite z-score in experiment [4] and in [10] were 0.0021 (inactive) and 0.734, respectively.

For `CN(C)C(=O)[C@@]1(Cc2ccccc2N=[N+]=[N-])N=C(c2ccc(OCCCO)cc2)O[C@H]1c1ccccc1N=[N+]=[N-]`, the z-score in experiment [1] is -0.663; in experiment [2], 0.582 (inactive); in experiment [3] it was -1.8 (inactive); in experiment [5], -0.73 (inactive); in experiment [6], 2.9 (inactive); in experiment [7], 0.732 (inactive). Also, the z-score was -0.421 (inactive) in experiment [8] and -2.2 in experiment [9]. The results for the composite z-score in experiment [4] and in experiment [10] were 1.32 (inactive) and 1.98, respectively.

For the compound `CCCN1C(=O)[C@@]2(Cc3ccccc3)N=C(c3ccc(OCCCO)cc3)O[C@H]2c2ccccc21`, the z-score in [1] is 0.167; in experiment [2], -2.03 (inactive); in experiment [3] it was -1.66 (inactive); in experiment [5], 1.02 (inactive); in [6], 0.673 (inactive); in experiment [7] it was 0.248 (inactive). For the same compound, the z-score is -0.319 (inactive) in experiment [8] and -1.57 in experiment [9]. The composite z-score was -0.319 (inactive) in experiment [4] and -0.206 in experiment [10].

For the compound `O=C1N(CCS(=O)(=O)c2ccccc2)Cc2ccccc2C[C@@]12COC(c1ccc(OCCCO)cc1)=N2`, the z-score was 0.0549 in [1]; 1.58 (inactive) in experiment [2]; -5.12 (inactive) in experiment [3]; 0.0379 (inactive) in [5]; 2.14 (inactive) in [6]; 0.862 (inactive) in experiment [7]. The z-score in [8] was -0.691 (inactive); in experiment [9], -3.43. For the same compound, the composite z-score in experiment [4] was -0.211 (inactive); in [10], 0.167.
